# Results as given in PubChem BioAssay AID1851 (National Center for Advancing Translational Sciences (NCATS), 2009).
# Among all 16,000 compounds or so, about 5,800 (36%) were called active. Inconclusive results (about 23%) are left out. This is one part of the list. Values without a mark were called inactive. The call rests on the fitted dose curve; in most records, active means well fitted curve in the direction sought with a large enough effect; inconclusive means small, poorly fitted or top-dose-only effect, or effect the other way; inactive means no such curve, though single readings can be large or run the other way.
# Molecular target: Cytochrome P450 2C19 (Homo sapiens) (UniProt P33261)
# Sequence (P33261 whole entry, looked up): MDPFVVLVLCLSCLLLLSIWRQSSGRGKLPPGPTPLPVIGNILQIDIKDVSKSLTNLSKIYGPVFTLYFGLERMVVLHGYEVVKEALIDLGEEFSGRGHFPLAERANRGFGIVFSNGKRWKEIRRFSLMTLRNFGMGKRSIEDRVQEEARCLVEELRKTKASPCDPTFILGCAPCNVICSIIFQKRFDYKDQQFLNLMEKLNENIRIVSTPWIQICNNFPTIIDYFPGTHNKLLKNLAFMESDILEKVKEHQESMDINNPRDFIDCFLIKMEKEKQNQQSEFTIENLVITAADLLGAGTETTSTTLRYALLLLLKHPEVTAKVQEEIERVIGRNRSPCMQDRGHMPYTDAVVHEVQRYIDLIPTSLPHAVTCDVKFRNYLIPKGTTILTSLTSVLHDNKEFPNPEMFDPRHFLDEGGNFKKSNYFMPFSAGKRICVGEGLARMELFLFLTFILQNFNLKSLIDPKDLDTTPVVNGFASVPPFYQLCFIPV
# Assay: Cytochrome panel assay with activity outcomes
# Settings: recombinant CYP, pro-luciferin dealkylation, luminescence, p450-cyp2c19; series mostly up to 57.1 µM; activity, negative = inhibition: at the top concentration
# On the % scale 0 is the no-effect control and ±100 the full control effect.
Compound,"activity, negative = inhibition",AC50
O=C(CCCN1C(=O)c2cccc3cccc(c23)C1=O)N1CCc2ccccc2C1,–,3.98 µM (active)
CC(C)C(=O)N[C@@H]1CCCN1C(=O)/C=C\c1ccccc1,-31.2% [at 11.4 µM],–
c1ccc2nc(C3=NCCN3)cnc2c1,21.6%,–
COc1ncc2nc(-c3ccc(F)cc3)c(=O)n(Cc3ccc(F)cc3)c2n1,1.23%,–
CCOc1nc(NCCN2CCOCC2)nc(Nc2ccc(C)cc2)n1,-18.9%,–
Cc1noc(C)c1-c1ccc2ncnc(N3CCOCC3)c2c1,-43.8%,–
CC[n+]1c(P(=O)([O-])c2ccccc2)[nH]c2ccccc21,-15.5%,–
O=C(CCc1ccc(S(=O)(=O)NC2CCCCC2)cc1)N(Cc1ccccc1)Cc1ccccc1,–,1.41 µM (active)
COc1cccc(-c2cncnc2NCCc2c[nH]c3ccc(OC)cc23)c1,–,0.316 µM (active)
Cc1noc(NS(=O)(=O)c2ccc(N/C=C/C(=O)c3ccc4c(c3)OCO4)cc2)c1C,1.16%,–
COc1cccc(Nc2ncc3nc(C)c(=O)n(C4CC4)c3n2)c1,-10.3%,–
O=C(CN(Cc1ccco1)C(=O)c1ccccc1)Nc1ccc(Cl)c(Cl)c1,–,3.16 µM (active)
CC1=CC(=C2C(=O)c3ccccc3C2=O)C=C(C)O1,–,25.1 µM (active)
C[C@H]1CN(S(=O)(=O)c2cccc3cnccc23)CCN1,-17.5%,–
Cc1nc2cnc(N(C)C)nc2n(C2CC2)c1=O,-29%,–
Cc1ccc(S(=O)(=O)N(CCCN2CCCC2=O)Cc2cc3c(C)ccc(C)c3[nH]c2=O)cc1,–,11.2 µM (active)
COc1ccc2c3c([nH]c2c1)[C@H]1C[C@@H]2[C@@H](C[C@@H](O)[C@H](OC)[C@H]2C(=O)O)CN1CC3,19% [at 11.4 µM],–
CC#C[C@]1(O)CC[C@H]2[C@@H]3CCC4=CC(=O)CCC4=C3[C@H](c3ccc(N(C)C)cc3)C[C@@]21C,–,7.94 µM (active)
COc1ccc(-c2nnc(-c3cccnc3)o2)cc1,–,17.8 µM (active)
COC(=O)c1cc(C(=O)c2ccc(Cl)cc2Cl)cn1C,–,5.62 µM (active)
Cc1ccccc1C(=O)Nc1ccc(N2CCOCC2)nc1,–,inactive

Compound,"activity, negative = inhibition",AC50
COC(=O)N1CCC2(CCCN(Cc3nccs3)C2)CC1,–,20 µM (active)
Cc1cc(O)c(/C=N/Nc2cccc(Cl)c2)c(=O)o1,–,3.16 µM (active)
CCN(CC)C(=O)C(=O)N/N=C/c1cccc(Br)c1,–,22.4 µM (active)
Cn1c(=O)c2cc(S(=O)(=O)NCCC(=O)NCc3ccccc3Cl)ccc2n(C)c1=O,-19.5%,–
CCC1C(=O)N=C(SCC(=O)Nc2ccc(C(=O)OC)cc2)NC1=O (stereo not drawn),–,22.4 µM (active)
CC(C(=O)NC1CCCC1)N(C(=O)c1ccc(-c2ccccc2)[nH]1)c1ccccc1F (stereo not drawn),–,3.98 µM (active)
Cc1cc(C2CCCCC2)n(O)c(=O)c1,-32.4% [at 25.6 µM],–
COC(=O)[C@H]1C[C@@H]1[C@H](NC(C)=O)c1ccccc1,-28.9%,–
CC(/C=N/NC(=O)c1cccc([N+](=O)[O-])c1)=C\c1ccccc1,-12%,–
COc1ccccc1-c1nc(N2CCOCC2)c2ccccc2n1,-12.8%,–
COc1ccc2c(c1)c(=O)oc1c(C)c(OCC(=O)N3CCc4ccccc4C3)ccc12,–,0.398 µM (active)
CCC(=O)c1ccc(OCc2ccc(C(=O)OC)cc2)c(OC)c1,–,3.16 µM (active)
CCNc1ncc2nc(-c3cccs3)c(=O)n(CCc3ccccc3)c2n1,-40.1%,–
O=C(O)c1c(Cl)c(Cl)c(Cl)c(Cl)c1C(=O)Nc1ccc2cn[nH]c2c1,-27.8% [at 11.4 µM],–
CC(C)c1ccc(/C=N/NC(=O)CN(c2cccc(Cl)c2Cl)S(C)(=O)=O)cc1,–,15.8 µM (active)
O=S(=O)(c1ccccc1)N1CCC2(CCCN(c3ccccc3)C2)CC1,–,1.58 µM (active)
Cc1ccc(CSc2nnc([C@@H]3CCCN3)o2)cc1,–,7.08 µM (active)
CCn1c(CC(=O)Nc2ccc(C)cc2)nnc1SCC(=O)NCCc1ccccc1,–,22.4 µM (active)
Cc1ccc(-c2ccc(/C=N\NC(=O)c3cc4c(ccc5ccccc54)o3)o2)cc1[N+](=O)[O-],-10.5%,–
NS(=O)(=O)c1ccc(NCc2nc3ccccc3[nH]2)cc1,39.2% [at 11.4 µM],–
CC(Oc1ccc(O)cc1)(P(=O)(O)O)P(=O)(O)O,–,inactive

Compound,"activity, negative = inhibition",AC50
CCOc1ccc(NC(=S)NC(=O)/C=C/c2ccc(OC)c(OC)c2)c([N+](=O)[O-])c1,-44.3%,–
CN(C)c1ccc(-c2nccc(NCc3cccs3)n2)cc1,–,15.8 µM (active)
O=C(/C=C/Nc1ccccc1)c1ccc(Oc2ncccn2)cc1,–,15.8 µM (active)
CC(=O)NCCNc1cc(-c2ccccc2C)ncn1,9.99%,–
C=CCNC(=O)C1CCN(S(=O)(=O)CC)CC1,-20.8%,–
COc1ncc2nc(-c3cccs3)c(=O)n(CCC#N)c2n1,-1.19%,–
CC(C)C(=O)Nc1cc2c(cc1C(=O)c1ccccc1)OCCO2,-89.4%,–
CN(C)CCCc1c2ccccc2nc2ccc(Cl)cc12,7.79% [at 11.4 µM],–
COc1ccc2nc(N)sc2c1,–,31.6 µM (active)
COc1ccccc1CNc1ncnc2ccc(-c3cccc(C#N)c3)cc12,–,5.01 µM (active)
COc1ccc2[nH]cc(CCNc3ncnc4ccc(-c5c(C)noc5C)cc34)c2c1,–,3.98 µM (active)
COc1ccc(N2C(=O)c3ccccc3NC2c2ccc(OC)c(CSc3ccccn3)c2)cc1 (stereo not drawn),–,0.891 µM (active)
Cc1ccc(S(=O)(=O)N2CCC(C(=O)NCCCOC(C)C)CC2)cc1,–,inactive
Cc1c(NC(=O)CN2C(=O)C3C4C=CC(C4)C3C2=O)c(=O)n(-c2ccccc2)n1C (stereo not drawn),-21.4%,–
CCNc1ncc2nc(-c3ccc(F)cc3)c(=O)n(CCOC)c2n1,26.9%,–
CCCCCn1c(CN2CCN(c3cc(Cl)ccc3C)CC2)nc2c1c(=O)[nH]c(=O)n2C,–,3.55 µM (active)
CSc1nc(C)cc(Nc2ccc(O)c(CN3CCOCC3)c2)n1,52.5% [at 11.4 µM],–
COC(=O)c1cnn(C(=O)c2cc(OC)ccc2Br)c1N,–,20 µM (active)
O=C(c1cc(Br)ccc1O)c1cc(Br)ccc1O,–,0.2 µM (active)
CC1CCCC(NC(=O)C2CCN(S(=O)(=O)N3CCOCC3)CC2)C1C (stereo not drawn),-28.5%,–
Cc1cccc(OC(=O)CN2C(=O)C3C4CCC(C4)C3C2=O)c1C (stereo not drawn),–,3.98 µM (active)
